# In the supplement of paper PMC4466140:
# How the values were obtained:
# Assay in all cases: SPOT peptide array binding signal intensity (averaged, normalized) (arbitrary units (background-subtracted, floor 0; scale differs between SH3 domains)); higher = stronger binding of the SH3 domain to the peptide
# [1] = biological target: AgAbp1
# Outline: (§1)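 GST-SH3 fusions from four yeast species, purified on glutathione Sepharose, were incubated at 10 μg/ml overnight at 4°C on membranes of synthetic 15-mer peptides in which cysteines were replaced with serines. Binding signal is the normalized, background-subtracted spot intensity averaged over replicates, in domain-specific arbitrary units.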
# [2] = biological target: AgBbc1
# Outline: as §1
# [3] = biological target: AgBem1-D1
# Outline: as §1
# [4] = biological target: AgBzz1-D1
# Outline: as §1
# [5] = biological target: AgBzz1-D2
# Outline: as §1
# [6] = biological target: AgCyk3
# Outline: as §1
# [7] = biological target: AgFus1
# Outline: as §1
# [8] = biological target: AgHof1
# Outline: as §1
# [9] = biological target: AgHse1
# Outline: as §1
# [10] = biological target: AgLsb1
# Outline: as §1
# [11] = biological target: AgLsb4
# Outline: as §1
# [12] = biological target: AgMyo5
# Outline: as §1
# [13] = biological target: AgNbp2
# Outline: as §1
# [14] = biological target: AgRvs167
# Outline: as §1
# [15] = biological target: AgSho1
# Outline: as §1
# [16] = biological target: AgSla1-D1-D2
# Outline: as §1
# [17] = biological target: AgSla1-D3
# Outline: as §1
# [18] = biological target: CaAbp1-D1
# Outline: as §1
# [19] = biological target: CaAbp1-D2
# Outline: as §1
# [20] = biological target: CaBbc1
# Outline: as §1
# [21] = biological target: CaBem1-D1
# Outline: as §1
# [22] = biological target: CaBzz1-D1
# Outline: as §1
# [23] = biological target: CaBzz1-D2
# Outline: as §1
# [24] = biological target: CaCyk3
# Outline: as §1
# [25] = biological target: CaFus1
# Outline: as §1
# [26] = biological target: CaHof1
# Outline: as §1
# [27] = biological target: CaHse1
# Outline: as §1
# [28] = biological target: CaLsb1
# Outline: as §1
# [29] = biological target: CaLsb4
# Outline: as §1
# [30] = biological target: CaMyo5
# Outline: as §1
# [31] = biological target: CaNbp2
# Outline: as §1
# [32] = biological target: CaRvs167
# Outline: as §1
# [33] = biological target: CaRvs167-3
# Outline: as §1
# [34] = biological target: CaSho1
# Outline: as §1
# [35] = biological target: CaSla1-D1-D2
# Outline: as §1
# [36] = biological target: CaSla1-D3
# Outline: as §1
# [37] = biological target: ScAbp1
# Outline: as §1
# [38] = biological target: ScBbc1
# Outline: as §1
# [39] = biological target: ScBem1-D1
# Outline: as §1
# [40] = biological target: ScBzz1-D1
# Outline: as §1
# [41] = biological target: ScBzz1-D2
# Outline: as §1
# [42] = biological target: ScCyk3
# Outline: as §1
# [43] = biological target: ScFus1
# Outline: as §1
# [44] = biological target: ScHof1
# Outline: as §1
# [45] = biological target: ScHse1
# Outline: as §1
# [46] = biological target: ScLsb1
# Outline: as §1
# [47] = biological target: ScLsb2
# Outline: as §1
# [48] = biological target: ScLsb3
# Outline: as §1
# [49] = biological target: ScLsb4
# Outline: as §1
# [50] = biological target: ScMyo3
# Outline: as §1
# [51] = biological target: ScMyo5
# Outline: as §1
# [52] = biological target: ScNbp2
# Outline: as §1
# [53] = biological target: ScPex13
# Outline: as §1
# [54] = biological target: ScRvs167
# Outline: as §1
# [55] = biological target: ScSho1
# Outline: as §1
# [56] = biological target: ScSla1-D1-D2
# Outline: as §1
# [57] = biological target: ScSla1-D3
# Outline: as §1
# [58] = biological target: SpAbp1-D1
# Outline: as §1
# [59] = biological target: SpBbc1
# Outline: as §1
# [60] = biological target: SpBzz1-D1
# Outline: as §1
# [61] = biological target: SpBzz1-D2
# Outline: as §1
# [62] = biological target: SpCyk3
# Outline: as §1
# [63] = biological target: SpHof1
# Outline: as §1
# [64] = biological target: SpHof1-2
# Outline: as §1
# [65] = biological target: SpHof1-3
# Outline: as §1
# [66] = biological target: SpHse1
# Outline: as §1
# [67] = biological target: SpLsb1
# Outline: as §1
# [68] = biological target: SpLsb4
# Outline: as §1
# [69] = biological target: SpMyo1
# Outline: as §1
# [70] = biological target: SpNbp2
# Outline: as §1
# [71] = biological target: SpPex13
# Outline: as §1
# [72] = biological target: SpRvs167
# Outline: as §1
# [73] = biological target: SpSla1-D1-D2
# Outline: as §1
# [74] = biological target: SpSla1-D3
# Outline: as §1
binder,measurement,setting,value
LRIKRKPVQTFFEFI,SPOT peptide array binding signal intensity,[1],76
same,SPOT peptide array binding signal intensity,[2],24.2
same,SPOT peptide array binding signal intensity,[3],212
same,SPOT peptide array binding signal intensity,[4],109
same,SPOT peptide array binding signal intensity,[5],42
same,SPOT peptide array binding signal intensity,[6],4
same,SPOT peptide array binding signal intensity,[7],398
same,SPOT peptide array binding signal intensity,[8],19.5
same,SPOT peptide array binding signal intensity,[9],960
same,SPOT peptide array binding signal intensity,[10],1
same,SPOT peptide array binding signal intensity,[11],136
same,SPOT peptide array binding signal intensity,[12],0.5
same,SPOT peptide array binding signal intensity,[13],72
same,SPOT peptide array binding signal intensity,[14],4.33
same,SPOT peptide array binding signal intensity,[15],49
same,SPOT peptide array binding signal intensity,[16],432
same,SPOT peptide array binding signal intensity,[17],10.5
same,SPOT peptide array binding signal intensity,[18],816
same,SPOT peptide array binding signal intensity,[19],948
same,SPOT peptide array binding signal intensity,[20],91.2
same,SPOT peptide array binding signal intensity,[21],16
same,SPOT peptide array binding signal intensity,[22],107
same,SPOT peptide array binding signal intensity,[23],59.2
same,SPOT peptide array binding signal intensity,[24],18
same,SPOT peptide array binding signal intensity,[25],1010
same,SPOT peptide array binding signal intensity,[26],≤ 0
same,SPOT peptide array binding signal intensity,[27],15
same,SPOT peptide array binding signal intensity,[28],0.5
same,SPOT peptide array binding signal intensity,[29],59
same,SPOT peptide array binding signal intensity,[30],14
same,SPOT peptide array binding signal intensity,[31],468
same,SPOT peptide array binding signal intensity,[32],16.5
same,SPOT peptide array binding signal intensity,[33],843
same,SPOT peptide array binding signal intensity,[34],1260
same,SPOT peptide array binding signal intensity,[35],37
same,SPOT peptide array binding signal intensity,[36],37
same,SPOT peptide array binding signal intensity,[37],355
same,SPOT peptide array binding signal intensity,[38],6.75
same,SPOT peptide array binding signal intensity,[39],57
same,SPOT peptide array binding signal intensity,[40],39.5
same,SPOT peptide array binding signal intensity,[41],49.5
same,SPOT peptide array binding signal intensity,[42],138
same,SPOT peptide array binding signal intensity,[43],651
same,SPOT peptide array binding signal intensity,[44],5.5
same,SPOT peptide array binding signal intensity,[45],1800
same,SPOT peptide array binding signal intensity,[46],21.2
same,SPOT peptide array binding signal intensity,[47],5.5
same,SPOT peptide array binding signal intensity,[48],156
same,SPOT peptide array binding signal intensity,[49],23
same,SPOT peptide array binding signal intensity,[50],7
same,SPOT peptide array binding signal intensity,[51],1.75
same,SPOT peptide array binding signal intensity,[52],150
same,SPOT peptide array binding signal intensity,[53],18
same,SPOT peptide array binding signal intensity,[54],24.2
same,SPOT peptide array binding signal intensity,[55],718
same,SPOT peptide array binding signal intensity,[56],220
same,SPOT peptide array binding signal intensity,[57],14
same,SPOT peptide array binding signal intensity,[58],228
same,SPOT peptide array binding signal intensity,[59],5
same,SPOT peptide array binding signal intensity,[60],128
same,SPOT peptide array binding signal intensity,[61],0.5
same,SPOT peptide array binding signal intensity,[62],2
same,SPOT peptide array binding signal intensity,[63],436
same,SPOT peptide array binding signal intensity,[64],14
same,SPOT peptide array binding signal intensity,[65],784
same,SPOT peptide array binding signal intensity,[66],686
same,SPOT peptide array binding signal intensity,[67],4.25
same,SPOT peptide array binding signal intensity,[68],100
same,SPOT peptide array binding signal intensity,[69],4.5
same,SPOT peptide array binding signal intensity,[70],370
same,SPOT peptide array binding signal intensity,[71],23.5
same,SPOT peptide array binding signal intensity,[72],32.5
same,SPOT peptide array binding signal intensity,[73],≤ 0
same,SPOT peptide array binding signal intensity,[74],37
